Experimental data taken from PubChem BioAssay AID1159580 (chemical genetic matrix, 2015).
In all, about 5,500 compounds went through this assay and about 2,000 (36%) were called active. Not shown: some 18% with an inconclusive outcome. Rule as the data show it: active = normalized growth mostly below about 0.91 (no sharp cut-off); inconclusive = no clear call, values can overlap the other calls; inactive = mostly above about 0.92. This is one part of the list.

Test: chemical genetic growth profiling, strain panel (AID 1159580);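 also: tested at 20 µM; growth read once vehicle control cultures reached saturation at 30 °C; 1 = growth at the plate median or of vehicle wells; lower values mean less growth of the strain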
Details: growth OD

Measured: normalized growth

C=C1CCC2C(CC2(C)C)C(=C)CC/C1=N\O (centres undefined)
inactive: S. cerevisiae deletion strains, locus YJL187C, strain SWE1, stronger effect = lower value 1.01 | S. cerevisiae deletion strains, locus YJR043C, strain POL32, stronger effect = lower value 0.905 | S. cerevisiae deletion strains, locus YJR075W, strain HOC1, stronger effect = lower value 0.894 | S. cerevisiae deletion strains, locus YKL068W, stronger effect = lower value 0.996 | S. cerevisiae deletion strains, locus YKL085W, strain MDH1 (second series), stronger effect = lower value 0.972 | S. cerevisiae deletion strains, locus YKL085W, strain MDH1, stronger effect = lower value 0.972 | S. cerevisiae deletion strains, locus YKL160W, strain elf1, stronger effect = lower value 1 | S. cerevisiae deletion strains, locus YKL190W, strain CNB1, stronger effect = lower value 1.01 | S. cerevisiae deletion strains, locus YKR026C, strain gcn3, stronger effect = lower value 0.998 | S. cerevisiae deletion strains, locus YKR091W, strain srl3, stronger effect = lower value 0.995 | S. cerevisiae deletion strains, locus YLL001W, strain dnm1, stronger effect = lower value 1.01 | S. cerevisiae deletion strains, locus YLL026W, stronger effect = lower value 0.999 | S. cerevisiae deletion strains, locus YLL041C, strain sdh2, stronger effect = lower value 0.994 | S. cerevisiae deletion strains, locus YLR027C, strain aat2, stronger effect = lower value 1 | S. cerevisiae deletion strains, locus YLR058C, strain SHM2, stronger effect = lower value 1.01 | S. cerevisiae deletion strains, locus YLR102C, strain apc9, stronger effect = lower value 1.01 | S. cerevisiae deletion strains, locus YLR221C, strain rsa3, stronger effect = lower value 0.983 | S. cerevisiae deletion strains, locus YLR258W, strain gsy2, stronger effect = lower value 1.01 | S. cerevisiae deletion strains, locus YLR262C, strain YPT6 (second series), stronger effect = lower value 0.966 | S. cerevisiae deletion strains, locus YLR268W, strain sec22, stronger effect = lower value 0.936 | S. cerevisiae deletion strains, locus YLR320W, strain mms22, stronger effect = lower value 0.984 | S. cerevisiae deletion strains, locus YLR330W, strain CHS5, stronger effect = lower value 1.01 | S. cerevisiae deletion strains, locus YLR342W, strain FKS1, stronger effect = lower value 1.01 | S. cerevisiae deletion strains, locus YLR357W, strain rsc2, stronger effect = lower value 1.03 | S. cerevisiae deletion strains, locus YLR370C, strain arc18, stronger effect = lower value 0.996 | S. cerevisiae deletion strains, locus YLR371W, strain rom2, stronger effect = lower value 0.994 | S. cerevisiae deletion strains, locus YLR384C, strain iki3, stronger effect = lower value 0.992 | S. cerevisiae deletion strains, locus YLR418C, strain cdc73, stronger effect = lower value 0.847 | S. cerevisiae deletion strains, locus YML016C, strain PPZ1, stronger effect = lower value 0.999 | S. cerevisiae deletion strains, locus YML120C, strain ndi1, stronger effect = lower value 1.01 | S. cerevisiae deletion strains, locus YML124C, strain tub3, stronger effect = lower value 0.99 | S. cerevisiae deletion strains, locus YMR058W, strain fet3, stronger effect = lower value 1.01 | S. cerevisiae deletion strains, locus YMR078C, strain ctf18, stronger effect = lower value 0.978 | S. cerevisiae deletion strains, locus YMR125W, strain sto1, stronger effect = lower value 1.03 | S. cerevisiae deletion strains, locus YMR129W, stronger effect = lower value 1 | S. cerevisiae deletion strains, locus YMR205C, strain PFK2, stronger effect = lower value 0.992 | S. cerevisiae deletion strains, locus YMR223W, strain ubp8, stronger effect = lower value 0.906 | S. cerevisiae deletion strains, locus YMR231W, strain pep5, stronger effect = lower value 0.997 | S. cerevisiae deletion strains, locus YMR263W, strain SAP30, stronger effect = lower value 0.962 | S. cerevisiae deletion strains, locus YNL067W, strain RPL9B, stronger effect = lower value 0.942 | S. cerevisiae deletion strains, locus YNL071W, strain lat1, stronger effect = lower value 1 | S. cerevisiae deletion strains, locus YNL128W, strain TEP1, stronger effect = lower value 0.964 | S. cerevisiae deletion strains, locus YNL153C, strain GIM3, stronger effect = lower value 0.972 | S. cerevisiae deletion strains, locus YNL209W, strain ssb2, stronger effect = lower value 1 | S. cerevisiae deletion strains, locus YNL233W, strain BNI4, stronger effect = lower value 0.892 | S. cerevisiae deletion strains, locus YNL248C, strain rpa49, stronger effect = lower value 1 | S. cerevisiae deletion strains, locus YNL250W, strain rad50, stronger effect = lower value 0.991 | S. cerevisiae deletion strains, locus YNL271C, strain bni1, stronger effect = lower value 0.969 | S. cerevisiae deletion strains, locus YNL322C, strain KRE1 (second series), stronger effect = lower value 0.983 | S. cerevisiae deletion strains, locus YNL322C, strain KRE1, stronger effect = lower value 0.988 | S. cerevisiae deletion strains, locus YNR049C, strain mso1, stronger effect = lower value 0.997 | S. cerevisiae deletion strains, locus YNR052C, strain pop2, stronger effect = lower value 0.944 | S. cerevisiae deletion strains, locus YOL006C, strain TOP1, stronger effect = lower value 0.725 | S. cerevisiae deletion strains, locus YOL012C, strain htz1 1.35 | S. cerevisiae deletion strains, locus YOL147C, strain pex11, stronger effect = lower value 0.983 | S. cerevisiae deletion strains, locus YOR001W, strain rrp6, stronger effect = lower value 0.985 | S. cerevisiae deletion strains, locus YOR061W, strain CKA2, stronger effect = lower value 0.997 | S. cerevisiae deletion strains, locus YOR069W, strain VPS5, stronger effect = lower value 1.01 | S. cerevisiae deletion strains, locus YOR070C, strain gyp1, stronger effect = lower value 0.991 | S. cerevisiae deletion strains, locus YOR080W, strain dia2, stronger effect = lower value 1.01 | S. cerevisiae deletion strains, locus YOR083W, strain WHI5, stronger effect = lower value 0.989 | S. cerevisiae deletion strains, locus YOR106W, strain vam3, stronger effect = lower value 1 | S. cerevisiae deletion strains, locus YOR136W, strain idh2, stronger effect = lower value 0.972 | S. cerevisiae deletion strains, locus YOR144C, strain elg1, stronger effect = lower value 0.976 | S. cerevisiae deletion strains, locus YOR265W, strain rbl2, stronger effect = lower value 0.993 | S. cerevisiae deletion strains, locus YOR270C, strain vph1, stronger effect = lower value 0.987 | S. cerevisiae deletion strains, locus YOR290C, strain snf2, stronger effect = lower value 0.972 | S. cerevisiae deletion strains, locus YOR316C, strain cot1, stronger effect = lower value 1 | S. cerevisiae deletion strains, locus YPL051W, strain arl3, stronger effect = lower value 1.03 | S. cerevisiae deletion strains, locus YPL055C, strain LGE1, stronger effect = lower value 0.844 | S. cerevisiae deletion strains, locus YPL078C, strain atp4, stronger effect = lower value 1 | S. cerevisiae deletion strains, locus YPL106C, strain sse1, stronger effect = lower value 1.05 | S. cerevisiae deletion strains, locus YPL240C, strain hsp82, stronger effect = lower value 1 | S. cerevisiae deletion strains, locus YPR119W, strain clb2, stronger effect = lower value 0.983 | S. cerevisiae deletion strains, locus YPR141C, strain kar3, stronger effect = lower value 1.01 | S. cerevisiae deletion strains, locus YPR163C, strain tif3, stronger effect = lower value 0.996 | S. cerevisiae deletion strains, locus YPR167C, strain met16, stronger effect = lower value 0.993 | S. cerevisiae deletion strains, strain wtn01, stronger effect = lower value 0.915 | S. cerevisiae strains, strain wild type, stronger effect = lower value 0.982
active: S. cerevisiae deletion strains, locus YKL009W, strain mrt4, stronger effect = lower value 0.879 | S. cerevisiae deletion strains, locus YKR001C, strain vps1, stronger effect = lower value 0.703 | S. cerevisiae deletion strains, locus YLR039C, strain RIC1, stronger effect = lower value 0.441 | S. cerevisiae deletion strains, locus YLR262C, strain YPT6, stronger effect = lower value 0.393 | S. cerevisiae deletion strains, locus YLR342W, strain FKS1 (second series), stronger effect = lower value 0.694 | S. cerevisiae deletion strains, locus YML032C, strain rad52, stronger effect = lower value 0.89 | S. cerevisiae deletion strains, locus YMR307W, strain GAS1, stronger effect = lower value 0.423 | S. cerevisiae deletion strains, locus YNL298W, strain CLA4, stronger effect = lower value 0.878 | S. cerevisiae deletion strains, locus YNL307C, strain MCK1, stronger effect = lower value 0.683 | S. cerevisiae deletion strains, locus YOR184W, strain ser1, stronger effect = lower value 0.697
